Experimental findings from PubChem BioAssay are described below.

In experiment [1] the test system is Human papillomavirus type 1a protein E7 (residues 44-93). Nature of the experiment: small molecules binding HPV E7 44-93 – biochemical, small-molecule microarray, residues 44-93, 635 nm fluorescence, primary screen (AID 1108).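 Further: E7 fragment applied at 1 µg/mL in TBST for 1 h at 4 C; score combines spot fluorescence with its signal to noise ratio.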 Conditions: fluorescence 635 nm, higher = more signal.
Experiment [2] is described as follows: hepatitis C replication reporter changes, two-sided – Huh7 cells, luciferase reporter, HCV replication inhibitor project, primary screen (AID 1109).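 Further: huh7 hepatoma cells harbouring a luciferase neomycin HCV replicon reporter; luciferase luminescence as measure of HCV replicon replication; test concentration not given here.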 Conditions: Huh7 HCV replicon luciferase reporter, 48 h; higher = more signal.
Experiment [3] addresses Left-right determination factor 2 (Homo sapiens) (UniProt O00292). Briefly: small molecules binding LEFTY2 protein – biochemical, small-molecule microarray, 635 nm fluorescence scan, primary screen (AID 1110). Conditions: higher = more signal.
Experiment [4] has as its target Calmodulin-1 (Homo sapiens) (UniProt P0DP23). Nature of the experiment: small molecules binding calmodulin-1 with EGTA – biochemical, small-molecule microarray, Cy5-labelled CALM1, profiling panel (AID 1111).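 Further: labelled calmodulin applied in Tris saline Tween buffer holding calcium plus EGTA and DTT.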 Conditions: Cy5-CALM1 binding fluorescence, higher = more signal.
Experiment [5] shares this target. Briefly: small molecules binding Ca-loaded calmodulin-1 – biochemical, small-molecule microarray, Cy5-labelled CALM1, plus calcium, artefact control for SMM control-protein annotation, profiling panel (AID 1112).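 Further: score merges spot fluorescence with signal to noise from triplicate slides.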 Conditions: Cy5-CALM1 binding fluorescence, higher = more signal.
Experiment [6] can be described thus: probe aWnt5a binding to arrayed compounds – biochemical, biotinylated probe, 635/667 nm fluorescence, primary screen (AID 1113).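 Further: score merges 667 nm fluorescence intensity with signal-to-noise per printed feature.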 Conditions: small-molecule microarray, higher = more signal.
The nature of experiment [7]: probe aShh binding to arrayed compounds – biochemical, biotinylated probe, 635/667 nm fluorescence, primary screen (AID 1114).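 Further: probe is biotin-labelled aShh protein from a stem cell growth factor screen; measures binding of labelled protein to compounds printed on the slide; score merges feature fluorescence at 667 nm with signal-to-noise.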 Conditions: small-molecule microarray, higher = more signal.
Experiment [8] is described as follows: probe aNog binding to arrayed compounds – biochemical, biotinylated probe, 635/667 nm fluorescence, primary screen (AID 1115).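 Further: probe is biotinylated aNog protein used at 0.15 µg/mL for 1 h at 4 C; z-score combines 667 nm fluorescence of each spot with its signal to noise.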 Conditions: small-molecule microarray, higher = more signal.
Experiment [9] concerns the target Torsin-1A-interacting protein 1 (Homo sapiens) (UniProt Q5JTV8). Nature of the experiment: compound microarray binding of lysate hLAP1 – cell lysate, small-molecule microarray, COS7 lysate, 635/667 nm fluorescence, primary screen (AID 1116). Conditions: 635 nm fluorescence, higher = more signal.
For experiment [10], the target named is Alpha-bungarotoxin (Bungarus multicinctus) (UniProt P60615). Nature of the experiment: compounds binding labelled alpha-BTX control protein – biochemical, small-molecule microarray, Alexa647 label, 635/667 nm fluorescence, artefact control for SMM control protein annotation, profiling panel (AID 1117). Conditions: alpha-BTX-A647 binding fluorescence, higher = more signal.
Alpha-bungarotoxin (Bungarus multicinctus), sequence (P60615 whole entry, looked up): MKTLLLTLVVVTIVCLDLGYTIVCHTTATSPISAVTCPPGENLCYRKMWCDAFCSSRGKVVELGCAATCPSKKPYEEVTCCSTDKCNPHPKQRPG

Torsin-1A-interacting protein 1 (Homo sapiens), sequence (Q5JTV8 whole entry, looked up): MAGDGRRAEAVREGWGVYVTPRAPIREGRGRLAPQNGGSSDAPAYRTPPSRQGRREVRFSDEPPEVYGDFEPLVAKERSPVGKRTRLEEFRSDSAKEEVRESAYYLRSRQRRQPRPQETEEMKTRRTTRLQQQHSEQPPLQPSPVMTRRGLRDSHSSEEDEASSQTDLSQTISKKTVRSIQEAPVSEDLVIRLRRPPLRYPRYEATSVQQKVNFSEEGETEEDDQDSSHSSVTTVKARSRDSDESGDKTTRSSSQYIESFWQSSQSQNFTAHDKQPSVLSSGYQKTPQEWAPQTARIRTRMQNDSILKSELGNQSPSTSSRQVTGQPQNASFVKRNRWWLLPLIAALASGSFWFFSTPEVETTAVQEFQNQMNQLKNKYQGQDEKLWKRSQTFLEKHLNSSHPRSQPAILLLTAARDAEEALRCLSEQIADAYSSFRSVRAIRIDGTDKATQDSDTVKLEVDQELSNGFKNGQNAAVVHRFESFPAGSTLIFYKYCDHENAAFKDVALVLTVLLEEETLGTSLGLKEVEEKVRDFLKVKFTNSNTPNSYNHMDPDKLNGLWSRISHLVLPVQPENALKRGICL
Left-right determination factor 2 (Homo sapiens), sequence (O00292 whole entry, looked up): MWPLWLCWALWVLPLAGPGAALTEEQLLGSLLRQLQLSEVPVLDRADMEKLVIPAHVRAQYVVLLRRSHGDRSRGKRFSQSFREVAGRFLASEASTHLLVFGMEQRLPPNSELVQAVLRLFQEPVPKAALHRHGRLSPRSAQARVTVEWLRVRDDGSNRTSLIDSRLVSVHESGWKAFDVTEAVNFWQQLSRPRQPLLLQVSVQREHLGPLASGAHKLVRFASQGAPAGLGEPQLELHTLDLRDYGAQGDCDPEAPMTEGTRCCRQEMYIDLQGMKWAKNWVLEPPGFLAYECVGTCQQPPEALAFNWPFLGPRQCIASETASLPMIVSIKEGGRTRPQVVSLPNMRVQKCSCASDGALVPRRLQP

Turning to `COC(=O)[C@H](C)NC(=O)CCC1CC(OC(=O)NCc2cccc3ccccc23)CC2(CCCC(COC(=O)NCCC(C)C)O2)O1` (stereo not given in full), the composite z-score in [1] was 0.991; in experiment [3] it was 0.449; in experiment [4] it was -0.234; in experiment [5] it was -0.371; in experiment [6] it was -0.109; in experiment [7], -0.147. Further, the values for the composite z-score in experiment [8], in experiment [9] and in experiment [10] were -0.268, -0.228 and -0.178, respectively. In experiment [2], this molecule came in with a z-score of -0.243.

In the case of `C#CCCCON=C1C[C@@H](O)[C@@H](O)[C@@H]2[C@@H]3C(=O)N(C4CCCCC4)C(=O)[C@@H]3CC[C@@H]12`, the composite z-score in experiment [1] was 0.428; in [3], 0.321; in experiment [4], -0.346; in [5], -0.342; in [6] it was -0.0685; in experiment [7], -0.212. Also, the composite z-score was -0.494 in [8], 0.366 in [9] and 0.281 in experiment [10]. Also, the z-score in [2] is -0.0098.

For `CC1(C)O[C@H]2OC([C@H](O)CON3C(=O)c4ccccc4C3=O)[C@H](O)[C@H]2O1` (stereo not given in full), the composite z-score in experiment [1] is -0.0928; in [3], 0.244; in experiment [4] it was -0.494; in experiment [5] it was -0.539; in [6], -0.109; in experiment [7], -0.27. Also, the composite z-score is -0.218 in [8], -0.1 in experiment [9] and -0.0472 in experiment [10]. The molecule also registered a z-score in experiment [2] of -0.585.

For the molecule `CCN1C(=O)[C@H]2[C@H]3[C@H](O)[C@H](O)CC(=NOC[C@@H](O)[C@H]4O[C@@H]5OC(C)(C)O[C@@H]5[C@H]4O)[C@@H]3CC[C@H]2C1=O`, the composite z-score was -0.629 in [1]; 0.484 in experiment [3]; -0.154 in [4]; -0.324 in [5]; -0.096 in experiment [6]; -0.0289 in [7]. The composite z-score in experiment [8] is -0.0733; in experiment [9], -0.209; in experiment [10], 0.0203. In [2], this molecule yielded a z-score of -0.299.

As for `COc1ccc(COC(=O)NN=C2C[C@@H](O)[C@@H](O)[C@@H]3[C@@H]4C(=O)N(Cc5ccc6c(c5)OCO6)C(=O)[C@@H]4CC[C@H]23)cc1`, the composite z-score in [1] was -0.433; in [3], -0.34; in [4], -0.704; in experiment [5] it was -0.276; in experiment [6] it was 0.0438; in experiment [7], 0.0121. Also, the composite z-score in experiment [8] worked out at 0.788; in [9] it was 0.0406; in [10], 0.164. In [2], this molecule registered a z-score of -0.191.

In the case of `CC(C)(C)N1C(=O)[C@H]2[C@H]3[C@H](O)[C@H](O)CC(=NOC[C@@H](O)COCc4ccco4)[C@H]3CC[C@H]2C1=O`, the composite z-score in [1] was 0.39; in [3] it was -0.203; in experiment [4], -0.0051; in experiment [5] it was -0.333; in experiment [6] it was -0.147; in [7] it was -0.0471. Moreover, the composite z-score in experiment [8] turned out to be 0.0868; in [9] it was 0.706; in experiment [10] it was 1.15. This molecule also gave a z-score in [2] of 0.61.

Consider `CC(CCC(=O)OC[C@H]1O[C@H](C#Cc2ccccc2)C=C[C@@H]1Oc1ccc(C)cc1)=NOC(C)CN1CCCc2nc(C)c(C)cc21` (stereo not given in full), for which the composite z-score in experiment [1] was 1.21; in experiment [3] it was 0.447; in [4], 0.687; in experiment [5], -0.0954; in [6], -0.0944; in [7] it was -0.0146. Besides, the composite z-score in experiment [8] was found to be 0.125; in experiment [9] it was 0.132; in experiment [10], 0.898. The molecule also came in with a z-score in experiment [2] of -0.456.

With `CON(C)C(=O)c1nnc2c(n1)[nH]c1ccccc12`, the composite z-score was -0.186 in experiment [1]; 0.414 in [3]; -0.15 in experiment [4]; -0.229 in experiment [5]; -0.148 in [6]; -0.23 in experiment [7]. In addition, the composite z-score in [8] is -0.33; in [9] it was 2.14; in experiment [10], 0.573. The z-score in experiment [2] was 2.27.

Take `C[C@H]1CC[C@H]2C(=O)O[C@H](CO)CN2[C@@H]1c1ccc(Br)cc1`: the composite z-score in experiment [1] is 0.33; in experiment [3], 0.217; in experiment [4], -0.25; in [5], -0.445; in experiment [6] it was -0.213; in experiment [7], -0.276. Also, the composite z-score in experiment [8] is -0.234; in [9], -0.138; in experiment [10], 0.126. The z-score in [2] is -0.0002.

For `CCN1C(=O)[C@H]2[C@H]3[C@H](O)[C@H](O)CC(=NOC[C@@H](O)COCc4ccco4)[C@H]3CC[C@H]2C1=O`, the composite z-score in experiment [1] was 0.296; in [3], 1.41; in experiment [4] it was -2.21; in experiment [5] it was -2.59; in experiment [6] it was -0.216; in experiment [7] it was -0.2. The results for the composite z-score in experiment [8], in experiment [9] and in [10] were -0.878, -0.0551 and -0.441, respectively. Further, in experiment [2], the z-score was -0.389.

`O=C(NCCC[N+]1=CC=NC1c1ccccc1)N1CCCc2nc(-c3ccc(Br)cc3)ccc21` (stereo not given): the composite z-score is 0.107 in experiment [1]; 0.498 in [3]; 0.626 in experiment [4]; 0.0894 in experiment [5]; -0.0145 in [6]; 0.0141 in [7]. Also, the values for the composite z-score in experiment [8], in experiment [9] and in [10] were 0.0481, 0.0439 and -0.436, respectively. Also, in experiment [2], the z-score was -3.49.

For `CC1(C)O[C@H]2O[C@H]([C@H](O)CON=C3[C@H]4CCn5c(=O)n(-c6ccccc6)c(=O)n5[C@H]4[C@H](O)[C@@H]4O[C@H]34)[C@H](O)[C@H]2O1`, the composite z-score in experiment [1] was -1.32; in experiment [3], 0.257; in experiment [4], 0.759; in [5], 0.118; in experiment [6], -0.0748; in experiment [7], -0.501. The composite z-score in experiment [8] is 0.222; in experiment [9] it was -0.144; in [10] it was 0.168. The molecule also displayed a z-score in experiment [2] of -0.0374.

As for `CCN1C(C)=C(C(=O)OC)[C@@H](c2ccccc2)N2C(=O)[C@](O)(C(=O)OC)CC(C(C)=O)=C12`, the composite z-score in [1] was 0.285; in experiment [3], 0.784; in [4] it was -0.232; in experiment [5], -0.604; in experiment [6], -0.0037; in experiment [7] it was -0.179. Moreover, the composite z-score in [8] amounted to 0.0511; in experiment [9] it was 0.455; in [10], 0.371. Besides, the z-score in experiment [2] came out at 0.308.

For the molecule `C=CC[C@@H]1C=C[C@H](ON=C[C@@H](NS(=O)(=O)c2ccc(C)cc2)[C@H](C)C=CCC(=O)OC)[C@@H](CO)O1`, the composite z-score in [1] is -0.782; in experiment [3], 0.917; in experiment [4] it was -0.83; in experiment [5] it was -0.984; in [6] it was -0.13; in experiment [7], -0.138. Further, the composite z-score in experiment [8] was -0.402; in experiment [9], 0.269; in experiment [10] it was 0.452. In [2], this molecule came in with a z-score of -0.0493.

Take `CN1CCc2nc(-c3ccccc3)c(-c3ccccc3)cc2C1`: the composite z-score in experiment [1] was 0.321; in [3], 0.47; in [4], -0.174; in [5], -0.414; in experiment [6], -0.0239; in [7] it was 0.204. Also, the composite z-score was -0.287 in [8], 0.269 in experiment [9] and 0.127 in experiment [10]. In experiment [2], this molecule had a z-score of 0.179.

Take `CC(CCN1CCCCc2nc(C)c(C)cc21)=NO[C@@H](C)c1cc(-c2c(C)cc(C)cc2C)no1`: the composite z-score in experiment [1] was -0.384; in [3], -0.747; in experiment [4], -0.901; in [5] it was -0.891; in experiment [6], -0.152; in experiment [7] it was -0.221. Moreover, the composite z-score in [8] is -0.298; in [9] it was 0.0623; in [10], -0.664. Moreover, the z-score in experiment [2] is -1.56.

As to `O=C1C2=CC[C@H]3C(=O)N(C4CCCCC4)C(=O)[C@H]3[C@H]2[C@H](O)[C@@H]2O[C@H]12`, the composite z-score in experiment [1] was -1.46; in experiment [3], -0.0026; in [4], -0.883; in experiment [5], -0.828; in [6], -0.206; in experiment [7], -0.282. For the same molecule, the composite z-score was -0.307 in experiment [8], -0.11 in experiment [9] and -0.635 in experiment [10]. In experiment [2], this molecule yielded a z-score of -5.43.
